A selection: hits, their analogues and other compounds. The true share with any hit is near 2.3%.
TAG inh = inhibitors of triacylglycerol accumulation, primary screen, cell-based, uHTS, fluorescence, H9c2. H9c2 cells, Nile Red lipid (TAG) fluorescence; cells loaded with 200 µM oleic acid. inhibition, % at 12.5 µM. hit rate 0.66% among 230,000. AID 651582, 2012;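 active = pattern-corrected inhibition of lipid staining of at least 50% with the nuclear-stain viability signal not falling by more than 50%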;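 also: 0% = DMSO wells and 100% = triacsin C control wells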
Jurkat NFkB inh = inhibitors of induced NF-kB luciferase reporter, primary screen, TCR NF-kB activation inhibitor project, cell-based, luminescence, uHTS; Jurkat, PMA/ionomycin-induced NF-kB luciferase reporter; inhibition, % at 4 µM; hit rate 0.53% among 330,000; in the data active = inhibition above about 50%
aSyn 5UTR inh = MLPCN primary screen, SNCA 5' untranslated region; alpha-synuclein 5'UTR reporter, inhibitor activity; inhibition, % (tested at 7.5 µM); hit rate 0.82% among 300,000; in the data active = inhibition above about 60%;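 also: H4 neuroglioblastoma cells stably carrying SNCA 5'UTR luciferase fusion; 0% = DMSO wells and 100% = positive control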
Gli-Sufu antag = Gli-Sufu pathway antagonists, primary screen, luciferase luminescence, Sufu-KO-LIGHT cells, uHTS; inhibition, % at 5 µM; hit rate 0.74% among 340,000; Sufu-KO-LIGHT fibroblasts, Gli luciferase reporter luminescence;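 active = inhibition above about 55%, limit read from the data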;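 also: 0% = DMSO-treated cells and 100% = wells with medium but no cells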
697 NFkB inh = inhibitors of PMA/ionomycin-induced NF-kB reporter, 697 cells, primary screen, B-cell NF-kB inhibitor project, cell-based, luminescence, uHTS. 697 B-cell NF-kB luciferase reporter, 16 h. inhibition, % at 4 µM. hit rate 0.33% among 330,000. AID 435022, 2010; in the data active = inhibition above about 35%
Shn3 inh set2 = reduction of Shn3 3'UTR firefly luciferase signal, primary screen, Schnurri-3 inhibitor project, cell-based, Clone20 osteoblasts, set 2. Clone20 osteoblast Shn3 3'UTR firefly luciferase, 24 h. inhibition, % at 12.5 µM. hit rate 0.52% among 360,000;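 active = mean inhibition of at least 75% with every replicate also reaching 75%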;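 also: 0% = median of neutral control wells and 100% = pilot-screen positive control compound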
Jurkat NFkB conf = PMA/ionomycin-induced NF-kB reporter inhibitors, Jurkat retest, confirmation, T-cell NF-kB inhibitor project, cell-based, luminescence, single concentration. shares compounds with Jurkat NFkB inh. Jurkat NF-kB luciferase, 16 h. inhibition, % at 4 µM. hit rate 27% among 2,700. AID 435020, 2010;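 active = inhibition reaching about 45% at 4 µM in either replicate, limit read from the data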;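 also: plate controls were PMA/ionomycin stimulated DMSO wells for no effect and unstimulated DMSO wells for full effect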
697 NFkB conf = PMA/ionomycin-induced NF-kB reporter inhibitors, 697 retest, confirmation, B-cell NF-kB inhibitor project, cell-based, luminescence, single concentration | shares compounds with 697 NFkB inh | 697 B-cell NF-kB luciferase, 16 h | inhibition, % at 4 µM | hit rate 35% among 2,000; in the data active = inhibition mostly above about 28%, no sharp cut-off; inactive = mostly below about 22%
Numbers without * were called inactive; i = inactive; u = inconclusive; x = no result given.

SMILES | TAG inh | Jurkat NFkB inh | aSyn 5UTR inh | Gli-Sufu antag | 697 NFkB inh | Shn3 inh set2 | Jurkat NFkB conf | 697 NFkB conf
CCOc1ccc(-c2cc(CCCC(=O)Nc3cccc(OC)c3)no2)cc1 | 36.3 | 55.7* | 67.5* | 5.2 | 48.3* | 21.6 | 60.6* | 48.2*
Brc1ccccc1-n1nnc(-c2cnc3ccccc3c2)n1 | 12.2 | -149.8 | 7.1 | -62.5 | -305.7 | -72.4 | x | -320.8
O=[N+]([O-])c1ccc(N=Nc2ccc(O)cc2O)cc1 | -2.5 | 58.8* | 45.2 | -1.9 | 63.2* | 4.7 | -12.1 | -44.8
CCOc1ccc2nc(NC(=O)c3ccoc3C)sc2c1 | 1.8 | -168.0 | 29.9 | 4.3 | -373.8 | 25.0 | -106.4 | -322.4
Cc1ccnc(NC(=O)Nc2cccc(F)c2)c1 | x | -176.0 | 26.7 | -130.9 | -302.9 | -50.7 | -120.8 | -257.2
CCOC(=O)c1cn[nH]c1NC(=S)Nc1ccc(Cl)cc1 | -7.2 | -184.5 | -66.3 | -71.7 | -449.1 | -69.5 | -108.6 | -267.8
COc1cc(/C(C#N)=C/c2cccc3ccccc23)c([N+](=O)[O-])cc1OC | x | 2.2 | 8.3 | 8.8 | -0.7 | -21.3 | x | x
COc1ccc(C(=O)OCC(=O)NC2CCCC2)c(OC)c1OC | x | -9.4 | 7.9 | 23.4 | -8.1 | -3.0 | x | x
COc1ccc(CN(C(=O)c2nsc(Cl)c2Cl)C(C(=O)NC2CCCC2)c2ccc(C)cc2)cc1 (stereo not drawn) | 40.2 | -5.1 | 6.1 | 8.1 | 10.0 | 19.6 | x | x
O=c1nc(N/N=C/c2c[nH]c3ccccc23)cn[nH]1 | -1.4 | -63.5 | -61.3 | -41.6 | -115.7 | -78.6 | x | x
C#CCn1c(S(=O)(=O)Cc2ccc(C)cc2)nc(-c2ccccc2)c1-c1ccccc1 | x | -113.7 | -0.5 | 38.9 | i | 25.5 | x | i
COc1ccc(/C=C2\SC(=S)N(CCCC(=O)Nc3ccc(C(=O)O)cc3)C2=O)cc1OC | 1.5 | -20.1 | 19.0 | 4.2 | 26.3 | -21.5 | x | x
CC(=O)Nc1cc2c(cc1NC(=O)Cn1nc(-c3ccc(F)cc3)ccc1=O)OCCO2 | x | 7.5 | -1.8 | -13.4 | 15.7 | -12.9 | x | x
Cc1cccc(-c2nc(=S)c3c(o2)CCCC3)c1 | x | -165.7 | -132.6 | -54.2 | -138.1 | -55.2 | -79.7 | x
Cc1cc(NC(=O)CSCC(=O)Nc2cc(Cl)ccc2N2CCN(C)CC2)no1 | 33.2 | -2.5 | x | 1.3 | -6.4 | -18.0 | x | x
NC(=S)N/N=C/c1ccc(C(F)(F)F)cc1 | x | 15.2 | -8.4 | 7.3 | -26.2 | -18.7 | x | x
CSc1ccccc1-c1nnc(-c2ccc(C)cc2)o1 | -5.3 | -101.7 | -105.8 | -74.9 | -101.6 | -89.2 | x | x
C(=N\Nc1nc2ccccc2s1)/c1ccc2c(c1)OCO2 | x | -204.6 | -189.6 | -74.0 | -332.9 | -73.8 | -90.6 | -264.2
COc1ccc(-c2c(C)nn(Cc3ccccc3)c2N)cc1 | x | 5.2 | 39.6 | 33.4 | 5.4 | -6.8 | x | x
CC(=O)c1ccc(N/N=C(/C(N)=O)C2=NC(C)(C)Cc3ccccc32)cc1 | x | -47.7 | u | 12.2 | -420.1 | 29.2 | x | -193.4
C(=C\c1nnc(-c2cccs2)o1)/c1ccccc1 | x | -128.5 | -52.9 | -95.1 | -260.4 | -51.5 | x | -198.8
O=c1[nH]c(/C=C/c2ccccc2F)nc2ccccc12 | 45.8 | -40.9 | 58.9 | -70.8 | -223.7 | -59.5 | x | x
Oc1ccccc1-c1cc(-c2ccccc2)no1 | -14.9 | -164.6 | -132.9 | 14.6 | -108.6 | -108.1 | -149.6 | x
COc1ccc(C(O)(C(=O)NNc2ccc(C)cc2)c2cccs2)cc1 (stereo not drawn) | 5.9 | 3.3 | 7.7 | -2.7 | -9.5 | -3.5 | x | x
Cc1cc(O)c2c(c1O)C(=O)[C@]13C(=C2O)C(=O)[C@@H]2[C@@H](O)[C@H]1[C@@H]1[C@H](O)[C@H]3C(=O)C3=C(O)c4c(O)cc(C)c(O)c4C(=O)[C@]312 | x | 85.0* | x | 78.0* | 43.8* | 92.0* | 86.8* | -17.9
